The results in this text go back to the supplement of paper PMC10037445.

For assay [1], the system named is RAW-Dual. In words: NF-kB SEAP reporter activity, fold change vs agonist alone; cytotoxicity flag (confluency mask): not cytotoxic; higher = enhanced NF-kB activity. The essentials:
(§1)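 RAW-Dual macrophages (50,000 cells/well in DMEM, 384-well plates) received 50 nL of library stock by pin tool, then a PRR agonist 1 h later, and were kept at 37 °C, 5% CO2. After 20 hours, supernatant was read for IRF by QuantiLuc luminescence and for NF-κB by QuantiBlue absorbance at 620 nm. Reporter activity is fold change over agonist-alone wells. Cytotoxic wells had IncuCyte confluency below 70% of agonist controls in both mask sets.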

Assay [2] has as its system RAW-Dual. In words: NF-kB SEAP reporter activity, fold change vs agonist alone; higher = enhanced NF-kB activity. In a few lines:
as §1

Assay [3] deals with RAW-Dual. In words: NF-kB SEAP reporter activity, fold change vs agonist alone; cytotoxicity flag (confluency mask): cytotoxic (confluency <70% of control); higher = enhanced NF-kB activity. The essentials: as §1
[4] abbreviates: agonist: ODN 1826 (TLR9) 0.5 ug/mL.
Setting [5] is: agonist: Pam2CSK4 (TLR2/6) 0.1 ug/mL.
[6] abbreviates: agonist: Pam3CSK4 (TLR2/1) 0.1 ug/mL.
The mark [7] stands for this setting: library stock concentration (final ~1000-fold dilution): 10 mM, cytotoxicity flag (confluency mask): not cytotoxic, agonist: MPLA (TLR4) […].
Where [8] appears, read: library stock concentration (final ~1000-fold dilution): 10 mM, cytotoxicity flag (confluency mask): not cytotoxic, agonist: Imiquimod (TLR7) […].

Each structure is given as a SMILES string. Several values for one entry are separate records, joined by “and”; a condition that tells them apart may be missing. Equal entries are not always repeated. Whole data set: some 2,900 compounds, median “NF-kB SEAP reporter activity, fold change vs agonist alone” near 0.99, cut for the highest 2% near 2.6. This excerpt belongs to a sample that is enriched for the highest values.

For `CO/N=C(\C(=O)NC1C(=O)N2C(C(=O)O)=C(CSc3nnnn3C)CSC12)c1csc(N)n1.CO/N=C(\C(=O)NC1C(=O)N2C(C(=O)O)=C(CSc3nnnn3C)CSC12)c1csc(N)n1.Cl` (centres undefined) (library stock concentration (final ~1000-fold dilution): 10 mM), the “NF-kB SEAP reporter activity” value with RAW-Dual [1] (agonist: LPS (TLR4) 0.1 ug/mL) was 0.999; in the assay on RAW-Dual [1] (setting [4]), 0.966; with RAW-Dual [1] (setting [5]), 1.14; in the assay with RAW-Dual [1] (setting [6]), 0.939.

`CO/N=C(\C(=O)NC1C(=O)N2C(C(=O)O)=C(CSc3nnnn3C)CSC12)c1csc(N)n1.CO/N=C(\C(=O)NC1C(=O)N2C(C(=O)O)=C(CSc3nnnn3C)CSC12)c1csc(N)n1.Cl` (centres undefined): the “NF-kB SEAP reporter activity” value in the assay with RAW-Dual [2] (setting [7]) amounted to 1.06.

Regarding `Cl.Cl.N/C(=N\OCC(O)CN1CCCCC1)c1cccnc1` (centres undefined) (library stock concentration (final ~1000-fold dilution): 10 mM), the “NF-kB SEAP reporter activity” value with RAW-Dual [1] (agonist: LPS (TLR4) 0.1 ug/mL) was 1.1; in the assay on RAW-Dual [1] (setting [4]) it was 0.949; with RAW-Dual [1] (setting [5]), 1.15; in the assay on RAW-Dual [1] (setting [6]), 1.09.

With `Cl.Cl.N/C(=N\OCC(O)CN1CCCCC1)c1cccnc1` (centres undefined), the “NF-kB SEAP reporter activity” value with RAW-Dual [2] (setting [8]) stood at 0.94; in the assay with RAW-Dual [2] (setting [7]), 1.08.

In the case of `NC(CSC(c1ccccc1)(c1ccccc1)c1ccccc1)C(=O)O` (centres undefined), the “NF-kB SEAP reporter activity” value stood at 0.946 in the assay with RAW-Dual [2] (setting [8]) and 0.976 in the assay with RAW-Dual [2] (setting [7]).

With `NC(CSC(c1ccccc1)(c1ccccc1)c1ccccc1)C(=O)O` (centres undefined) (library stock concentration (final ~1000-fold dilution): 10 mM), the “NF-kB SEAP reporter activity” value in the assay on RAW-Dual [1] (agonist: LPS (TLR4) 0.1 ug/mL) is 0.775; in the assay with RAW-Dual [1] (setting [4]) it was 0.732; with RAW-Dual [1] (setting [5]), 0.699; in the assay on RAW-Dual [1] (setting [6]) it was 0.656.

Turning to `CC(C)n1c(C=CC(O)CC(O)CC(=O)O)c(-c2ccc(F)cc2)c2ccccc21` (centres undefined) (library stock concentration (final ~1000-fold dilution): 10 mM), the “NF-kB SEAP reporter activity” value in the assay with RAW-Dual [1] (agonist: LPS (TLR4) 0.1 ug/mL) is 3.64; with RAW-Dual [1] (setting [4]), 2.92; in the assay with RAW-Dual [1] (setting [5]), 2.13; with RAW-Dual [1] (setting [6]), 3.38.

For `CC(C)c1nc(N(C)S(C)(=O)=O)nc(-c2ccc(F)cc2)c1C=CC(O)CC(O)CC(=O)O` (centres undefined), the “NF-kB SEAP reporter activity” value in the assay with RAW-Dual [2] (setting [8]) was 0.909; with RAW-Dual [2] (setting [7]), 1.05.

For the compound `CC(C)c1nc(N(C)S(C)(=O)=O)nc(-c2ccc(F)cc2)c1C=CC(O)CC(O)CC(=O)O` (centres undefined) (library stock concentration (final ~1000-fold dilution): 10 mM), the “NF-kB SEAP reporter activity” value in the assay with RAW-Dual [1] (agonist: LPS (TLR4) 0.1 ug/mL) was 1.43; with RAW-Dual [1] (setting [4]), 1.24; in the assay with RAW-Dual [1] (setting [5]), 1.01; with RAW-Dual [1] (setting [6]) it was 1.2.

For `CC(C)c1nc(N(C)S(C)(=O)=O)nc(-c2ccc(F)cc2)c1/C=C/C(O)CC(O)CC(=O)O` (centres undefined) (library stock concentration (final ~1000-fold dilution): 10 mM), the “NF-kB SEAP reporter activity” value was 0.973 in the assay on RAW-Dual [1] (agonist: LPS (TLR4) 0.1 ug/mL), 1.18 with RAW-Dual [1] (setting [4]), 1.21 with RAW-Dual [1] (setting [5]) and 1.1 with RAW-Dual [1] (setting [6]).

`CC(C)c1c(C(=O)Nc2ccccc2)c(-c2ccccc2)c(-c2ccc(F)cc2)n1CCC(O)CC(O)CC(=O)O` (centres undefined) (library stock concentration (final ~1000-fold dilution): 10 mM): the “NF-kB SEAP reporter activity” value with RAW-Dual [1] (agonist: LPS (TLR4) 0.1 ug/mL) is 1.85 and 2.93; in the assay on RAW-Dual [1] (setting [4]), 1.49 and 1.82; in the assay on RAW-Dual [1] (setting [5]), 1.03 and 1.49; in the assay with RAW-Dual [1] (setting [6]), 1.3 and 1.42.

Regarding `O=C(O)CC(O)CC(O)C=Cc1c(C2CC2)nc2ccccc2c1-c1ccc(F)cc1` (centres undefined), the “NF-kB SEAP reporter activity” value with RAW-Dual [2] (setting [8]) amounted to 2.52; in the assay with RAW-Dual [2] (setting [7]) it was 2.05.

Turning to `CC(C)n1c(C=CC(O)CC(O)CC(=O)O)c(-c2ccc(F)cc2)c2ccccc21` (centres undefined), the “NF-kB SEAP reporter activity” value turned out to be 2.45 in the assay with RAW-Dual [2] (setting [8]) and 2.14 in the assay on RAW-Dual [2] (setting [7]).

For `CC(C)c1nc(N(C)S(C)(=O)=O)nc(-c2ccc(F)cc2)c1/C=C/C(O)CC(O)CC(=O)O` (centres undefined), the “NF-kB SEAP reporter activity” value in the assay on RAW-Dual [2] (setting [7]) was found to be 1.1.

Take `O=C(O)CC(O)CC(O)C=Cc1c(C2CC2)nc2ccccc2c1-c1ccc(F)cc1` (centres undefined) (library stock concentration (final ~1000-fold dilution): 10 mM): the “NF-kB SEAP reporter activity” value in the assay on RAW-Dual [1] (agonist: LPS (TLR4) 0.1 ug/mL) is 3; in the assay on RAW-Dual [1] (setting [4]), 3; in the assay with RAW-Dual [1] (setting [5]), 2.4; with RAW-Dual [1] (setting [6]) it was 3.31.

Consider `O=c1[nH]c(=S)[nH]c2nc(-c3ccccc3)c(-c3ccccc3)nc12` (library stock concentration (final ~1000-fold dilution): 10 mM), for which the “NF-kB SEAP reporter activity” value with RAW-Dual [1] (agonist: LPS (TLR4) 0.1 ug/mL) was 0.947; in the assay with RAW-Dual [1] (setting [4]), 0.854; in the assay on RAW-Dual [1] (setting [5]), 0.938; with RAW-Dual [1] (setting [6]), 0.926.

Consider `O=c1[nH]c(=S)[nH]c2nc(-c3ccccc3)c(-c3ccccc3)nc12`, for which the “NF-kB SEAP reporter activity” value in the assay with RAW-Dual [2] (setting [8]) came out at 0.796; in the assay on RAW-Dual [2] (setting [7]), 0.977.

In the case of `Br.CCCc1cc(-c2nc(-c3ccc(C)cc3)cs2)ccn1` (library stock concentration (final ~1000-fold dilution): 10 mM), the “NF-kB SEAP reporter activity” value is 1.54 in the assay with RAW-Dual [3] (agonist: LPS (TLR4) 0.1 ug/mL), 1.04 in the assay on RAW-Dual [3] (setting [4]), 1.07 in the assay on RAW-Dual [3] (setting [5]) and 0.895 with RAW-Dual [3] (setting [6]).

As for `Br.CCCc1cc(-c2nc(-c3ccc(C)cc3)cs2)ccn1`, the “NF-kB SEAP reporter activity” value in the assay on RAW-Dual [2] (library stock concentration (final ~1000-fold dilution): 10 mM, cytotoxicity flag (confluency mask): cytotoxic (confluency <70% of control), agonist: Imiquimod (TLR7) […]) amounted to 1.1; in the assay with RAW-Dual [2] (library stock concentration (final ~1000-fold dilution): 10 mM, cytotoxicity flag (confluency mask): cytotoxic (confluency <70% of control), agonist: MPLA (TLR4) […]) it was 1.37.

For the compound `Cc1cccc(CN2CCN(C(c3ccccc3)c3ccc(Cl)cc3)CC2)c1.Cl.Cl` (centres undefined), the “NF-kB SEAP reporter activity” value is 0.843 with RAW-Dual [2] (library stock concentration (final ~1000-fold dilution): 2 mM, cytotoxicity flag (confluency mask): not cytotoxic, agonist: Imiquimod (TLR7) […]) and 1.15 in the assay with RAW-Dual [2] (library stock concentration (final ~1000-fold dilution): 2 mM, cytotoxicity flag (confluency mask): not cytotoxic, agonist: MPLA (TLR4) […]).

For `Cc1cccc(CN2CCN(C(c3ccccc3)c3ccc(Cl)cc3)CC2)c1.Cl.Cl` (centres undefined) (library stock concentration (final ~1000-fold dilution): 2 mM), the “NF-kB SEAP reporter activity” value came out at 1.51 in the assay with RAW-Dual [1] (agonist: LPS (TLR4) 0.1 ug/mL), 0.87 in the assay on RAW-Dual [1] (setting [4]), 0.931 with RAW-Dual [1] (setting [5]) and 0.984 in the assay on RAW-Dual [1] (setting [6]).

In the case of `Brc1ccc(C2CN3CCSC3=N2)cc1.O=C(O)C(=O)O` (centres undefined), the “NF-kB SEAP reporter activity” value amounted to 0.948 in the assay on RAW-Dual [2] (setting [8]) and 1.01 with RAW-Dual [2] (setting [7]).

Consider `Brc1ccc(C2CN3CCSC3=N2)cc1.O=C(O)C(=O)O` (centres undefined) (library stock concentration (final ~1000-fold dilution): 10 mM), for which the “NF-kB SEAP reporter activity” value in the assay with RAW-Dual [1] (agonist: LPS (TLR4) 0.1 ug/mL) turned out to be 1.48; with RAW-Dual [1] (setting [4]) it was 0.888; in the assay with RAW-Dual [1] (setting [5]), 0.956; in the assay on RAW-Dual [1] (setting [6]), 1.01.

Turning to `CC(=N)NCc1cccc(CN)c1.Cl.Cl`, the “NF-kB SEAP reporter activity” value is 1.08 with RAW-Dual [2] (setting [8]) and 1.03 in the assay on RAW-Dual [2] (setting [7]).

With `CC(=N)NCc1cccc(CN)c1.Cl.Cl` (library stock concentration (final ~1000-fold dilution): 10 mM), the “NF-kB SEAP reporter activity” value in the assay on RAW-Dual [1] (agonist: LPS (TLR4) 0.1 ug/mL) worked out at 0.956; with RAW-Dual [1] (setting [4]), 1.03; in the assay on RAW-Dual [1] (setting [5]), 1.02; in the assay with RAW-Dual [1] (setting [6]) it was 0.859.
